19 compounds from the supplement of paper PMC6522484 can be followed below.

Structures are written as SMILES. ± gives the standard deviation of the averaged measurements.

This experiment has as its system SW480. Put plainly: cell viability (CellTiter-Glo) relative to plate median (fraction of plate median); higher = more viable cells. To be noted: 5 µM; treatment time 24 h; reporter: 7TFP. The essentials:
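Library compounds, at a final 5 µM, stayed on reporter cells for 24 h. The cells were colorectal cancer lines stably transduced with lentiviral TCF/Wnt firefly luciferase reporters, seeded in 384-well plates 24 h before dosing. Firefly luciferase or CellTiterGlo luminescence from parallel plates was normalised to the plate median in webcellHTS2 (additive, no log transformation), and two independent replicates were averaged.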
For orientation: Cellular ATP, detected with luciferase, serves as a proxy for viable cell number.
Take `Clc1ccc(CSC(Cn2ccnc2)c2ccc(Cl)cc2Cl)cc1` (centres undefined): the cell viability worked out at 0.954 ± 0.11. As to `CC(=O)S[C@@H]1CC2=CC(=O)CC[C@]2(C)[C@H]2CC[C@@]3(C)[C@@H](CC[C@@]34CCC(=O)O4)[C@H]12`, the cell viability is 1.06 ± 0.064.

In turn, `CC[C@H](C)[C@@H]1NC(=O)[C@H](C)NC1=O` [Cyclo(alanylisoleucyl)] returned a cell viability of 1.07 ± 0.014. Regarding `O=C1NCC(=O)N2CCCC12` (centres undefined) [Cyclo(glycylprolyl)], the cell viability was 0.959 ± 0.016. With `O=c1cc(-c2ccccc2)oc2cc(O)cc(O)c12` the figure was 1.02 ± 0.045; with `CCOC(=O)[C@H](CCc1ccccc1)N[C@@H](C)C(=O)N1CCC[C@H]1C(=O)O`, 1 ± 0.029. With `Cc1oc(C(C)O)c2c1C(=O)c1c(O)cccc1C2=O` (centres undefined) [Bhimamycin A] the figure was 1.23 ± 0.13; with `CC(C)NCC(O)c1ccc2ccccc2c1` (centres undefined), 0.977 ± 0.0042. With `O=C1NS(=O)(=O)c2ccccc21` the figure was 1.03 ± 0.044; with `OC[C@H]1O[C@@H](Oc2ccc(O)cc2)[C@H](O)[C@@H](O)[C@@H]1O`, 0.936 ± 0.018; with `Cc1ccc2c(c1)CC[C@H]1CC(=O)CC[C@]21C`, 0.9365 ± 0.0021.

As to `N[C@@H]1CONC1=O`, the cell viability worked out at 1.04 ± 0.061. With `COc1cc(-c2oc3cc(O)ccc3c(=O)c2O)ccc1O`, the cell viability was 1.055 ± 0.0071. With `Nc1ccc(C(=O)O)cc1` the figure was 0.974 ± 0.013; with `COc1cc(OC)cc(OC)c1`, 1.015 ± 0.0071; with `CCN(CC)C(=O)c1cccc(C)c1`, 0.991 ± 0.028.

The compound `O=C1NC(Cc2ccc(O)cc2)C(=O)N2CCCC12` (centres undefined) [cyclo(prolyltyrosyl)] returned a cell viability of 1.025 ± 0.0071.

Compound `CC1(C)S[C@@H]2[C@H](NC(=O)[C@H](C(=O)O)c3ccsc3)C(=O)N2[C@H]1C(=O)O` came in with a cell viability of 1.03 ± 0.052. With `CN[C@H]1CC[C@@H](c2ccc(Cl)c(Cl)c2)c2ccccc21` the figure was 0.934 ± 0.22.
